Measurements: PubChem BioAssay (Tox21)
Several values for one entry are separate records, joined by “and”; a condition that tells them apart may be missing. Equal values may be shown once. Records with an inconclusive call do not appear. Entries that show only a call come without a potency. More than one record can exist for a structure, and the calls need not agree. Activity calls are given as the source filed them. Unless noted, calls come from the whole dose curve.

Key:
[1] = Nuclear factor erythroid 2-related factor 2/antioxidant responsive element (Nrf2/ARE) small molecule agonists: qHTS cell viability counter screen in human keratinocytes (AID 1919968; active = well fitted curve in the direction sought with a large enough effect in the repeat runs; an effect the other way counts as inactive or inconclusive; note: nearly all actives have a fitted effect of over 55% in size)
Procedure, shortened: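 CellTiter-Fluor fluorescence, read 1 h after reagent, gave viability in the same wells as the ARE-luciferase assay. KeratinoSens cells (1,500/well) had 23 h compound exposure at 37 C/5% CO2 following 5 h plating.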

[2] = Nuclear factor erythroid 2-related factor 2/antioxidant responsive element (Nrf2/ARE) small molecule agonists: luciferase reporter gene qHTS assay in human keratinocytes (AID 1919969); note: nearly all actives have a fitted effect of over 35% in size; note: potency is the fitted concentration of half-maximal effect
[3] = target: Gonadotropin-releasing hormone receptor (Homo sapiens) (UniProt P30968); experiment: Human gonadotropin-releasing hormone receptor (GnRHR) small molecule agonists, calcium flux assay in GnRHR-HEK293 cells (AID 1920063); note: nearly all actives have a fitted effect of over 35% in size
Chain of Gonadotropin-releasing hormone receptor (Homo sapiens) (P30968 whole entry, looked up): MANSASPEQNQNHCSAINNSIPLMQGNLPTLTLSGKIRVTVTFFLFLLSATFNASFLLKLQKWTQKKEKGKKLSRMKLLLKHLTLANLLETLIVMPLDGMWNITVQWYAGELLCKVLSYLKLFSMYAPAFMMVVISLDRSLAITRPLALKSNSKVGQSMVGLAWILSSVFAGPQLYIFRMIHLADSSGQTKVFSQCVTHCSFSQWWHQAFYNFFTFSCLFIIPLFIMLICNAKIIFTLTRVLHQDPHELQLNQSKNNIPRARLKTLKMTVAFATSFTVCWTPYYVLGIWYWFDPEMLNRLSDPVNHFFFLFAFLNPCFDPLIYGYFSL
Procedure, shortened: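 Agonist mode: compounds at 15 concentrations, in triplicate, went onto calcium dye-loaded GnRHR-HEK293 cells. Intracellular calcium was then followed as 480/540 nm fluorescence at 1 s intervals over 3 min.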

[4] = target: KiSS-1 receptor (Homo sapiens) (UniProt Q969F8); experiment: Human kisspeptin (KISS1R) small molecule agonists, calcium flux assay in KISS1R-HEK293 cells (AID 1920064; active = well fitted curve in the direction sought with a large enough effect in the repeat runs; an effect the other way counts as inactive or inconclusive)
Chain of KiSS-1 receptor (Homo sapiens) (Q969F8 whole entry, looked up): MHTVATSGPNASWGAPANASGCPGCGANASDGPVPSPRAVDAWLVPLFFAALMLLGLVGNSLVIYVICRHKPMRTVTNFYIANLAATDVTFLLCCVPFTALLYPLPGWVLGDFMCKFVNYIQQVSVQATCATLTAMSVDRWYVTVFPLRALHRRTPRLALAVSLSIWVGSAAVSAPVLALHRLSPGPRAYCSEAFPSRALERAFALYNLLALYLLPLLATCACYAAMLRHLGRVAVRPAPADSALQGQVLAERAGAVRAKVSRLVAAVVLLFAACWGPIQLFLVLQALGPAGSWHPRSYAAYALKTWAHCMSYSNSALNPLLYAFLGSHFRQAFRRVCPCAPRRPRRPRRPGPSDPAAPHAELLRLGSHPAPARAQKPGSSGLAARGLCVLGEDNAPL
Procedure, shortened: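 Agonist mode: intracellular calcium rise tracked at 1 s intervals over 3 min (480/540 nm) immediately after compound addition to dye-loaded KISS1R-HEK293 stable cells. Each compound tested at 15 concentrations in triplicate.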

[5] = G protein-coupled receptor (GPCR) small molecule agonists, calcium flux assay: HEK293 wild type cell line counter screen (AID 1920065)
Procedure, shortened: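 Calcium flux counter screen: compound added in agonist mode at 15 concentrations in triplicate to dye-loaded parental HEK293 cells. Fluorescence (480/540) read kinetically for 3 min; ATP served as positive control.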

[6] = p53 small molecule agonists, cell-based qHTS assay with rat liver microsomes (AID 1963578)
Procedure, shortened: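 Compound in DMSO added to p53RE-bla cells 5 h post-plating; rat microsomes/NADPH 0.5 mg/mL final; 16 h, 37 C; LiveBLAzer 2 h RT.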

[7] = p53 small molecule agonists, cell-based qHTS assay with human liver microsomes: qHTS cell viability counter screen (AID 1963579); note: nearly all actives have a fitted effect of over 45% in size
Procedure, shortened: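 HLM-supplemented (0.5 mg/mL final) and NADPH-supplemented (0.5 mg/mL final) p53RE-bla cultures, 4,000 cells per well, were dosed with compounds in DMSO for 16 h at 37 C; luminescent ATP detection (CellTiter-Glo, 30 min, room temperature) quantified surviving cells.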

[8] = p53 small molecule agonists, cell-based qHTS assay with rat liver microsomes: qHTS cell viability counter screen (AID 1963580); note: nearly all actives have a fitted effect of over 45% in size
Procedure, shortened: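 Cytotoxicity counter screen: intracellular ATP read by CellTiter-Glo luminescence in the p53 reporter wells. HCT-116 p53RE-bla cells were treated for 16 h at 37 C alongside rat liver microsomes and NADPH, each 0.5 mg/mL final.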

[9] = p53 small molecule agonists, cell-based qHTS assay: qHTS cell viability counter screen (AID 1963581); note: nearly all actives have a fitted effect of over 45% in size
Procedure, shortened: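 Counter screen read by CellTiter-Glo luminescence (ATP content, 30 min at room temperature), run in the same wells as the beta-lactamase reporter read. HCT-116 p53RE-bla cells saw compounds for 16 h at 37 C.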

[10] = p53 small molecule agonists, cell-based qHTS assay (AID 1963582; active = well fitted activation curve with a large enough effect in the signal ratio in the repeat runs, not every such curve was filed as active; the % refers to the signal ratio)
Procedure, shortened: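 Read-out is beta-lactamase FRET fluorescence after 2 h at room temperature with LiveBLAzer B/G substrate. p53 response element-bla cells were treated 16 h at 37 C with compounds in DMSO, added 5 h after seeding.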

[11] = target: 5-hydroxytryptamine receptor 2A (Homo sapiens) (UniProt P28223); experiment: 5-hydroxytryptamine receptor 2A (HTR2A) small molecule antagonists, cell-based qHTS assay (AID 1963586); note: nearly all actives have a fitted effect of over 45% in size
Chain of 5-hydroxytryptamine receptor 2A (Homo sapiens) (P28223 whole entry, looked up): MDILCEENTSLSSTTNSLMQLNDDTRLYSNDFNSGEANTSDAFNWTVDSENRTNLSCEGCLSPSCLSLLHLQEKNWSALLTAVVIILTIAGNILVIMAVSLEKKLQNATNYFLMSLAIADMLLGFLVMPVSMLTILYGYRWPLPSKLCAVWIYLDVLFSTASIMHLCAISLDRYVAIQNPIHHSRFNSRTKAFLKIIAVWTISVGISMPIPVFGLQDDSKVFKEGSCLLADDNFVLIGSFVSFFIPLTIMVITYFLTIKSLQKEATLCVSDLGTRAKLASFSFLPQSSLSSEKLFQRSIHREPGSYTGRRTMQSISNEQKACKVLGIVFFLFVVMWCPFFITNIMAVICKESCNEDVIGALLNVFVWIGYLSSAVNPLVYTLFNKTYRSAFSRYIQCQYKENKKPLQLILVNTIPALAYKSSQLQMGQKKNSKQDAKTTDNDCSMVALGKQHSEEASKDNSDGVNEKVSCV
Procedure, shortened: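 CHO cells stably expressing human HTR2A were plated for 18 h at 37 C, then loaded with calcium dye for 1 h. Compounds were preincubated 5 min at room temperature before DOI (4 nM solution) was added. Kinetic fluorescence was read for 3 min.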

[12] = target: 5-hydroxytryptamine receptor 2A (Homo sapiens) (UniProt P28223); experiment: 5-hydroxytryptamine receptor 2A (HTR2A) small molecule agonists, cell-based qHTS assay (AID 1963587); note: nearly all actives have a fitted effect of over 30% in size
Procedure, shortened: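 Kinetic calcium-flux fluorescence (2 min, 1 sec intervals) after compound addition in agonist mode. HTR2A-CHO cells were cultured 18 h, then dye-loaded 1 h at 37 C.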

[13] = target: Muscarinic acetylcholine receptor M1 (Homo sapiens) (UniProt P11229); experiment: Cholinergic receptor muscarinic 1 (CHRM1) small molecule antagonists, cell-based qHTS assay (AID 1963588); note: nearly all actives have a fitted effect of over 40% in size
Chain of Muscarinic acetylcholine receptor M1 (Homo sapiens) (P11229 whole entry, looked up): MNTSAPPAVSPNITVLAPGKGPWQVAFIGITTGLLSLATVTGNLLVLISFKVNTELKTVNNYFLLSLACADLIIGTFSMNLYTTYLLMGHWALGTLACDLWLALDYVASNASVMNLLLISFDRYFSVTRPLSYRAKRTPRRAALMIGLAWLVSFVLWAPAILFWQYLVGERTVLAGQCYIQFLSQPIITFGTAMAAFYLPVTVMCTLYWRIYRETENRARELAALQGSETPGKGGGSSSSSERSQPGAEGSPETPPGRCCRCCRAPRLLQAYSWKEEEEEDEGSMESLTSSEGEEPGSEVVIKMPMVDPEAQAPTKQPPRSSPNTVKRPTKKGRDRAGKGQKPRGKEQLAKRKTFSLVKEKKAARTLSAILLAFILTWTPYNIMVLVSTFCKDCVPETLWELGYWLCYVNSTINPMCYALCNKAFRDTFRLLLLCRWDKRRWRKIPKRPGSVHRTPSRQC
Procedure, shortened: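 Compounds were tested at 15 concentrations in three independent runs. Dye-loaded CHRM1-CHO cells were exposed 5 min at room temperature before stimulation by acetylcholine added at 50nM. Intracellular calcium was read kinetically on FDSS for 3 min.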

[14] = target: Muscarinic acetylcholine receptor M1 (Homo sapiens) (UniProt P11229); experiment: Cholinergic receptor muscarinic 1 (CHRM1) small molecule agonists, cell-based qHTS assay (AID 1963589); note: nearly all actives have a fitted effect of over 35% in size
Procedure, shortened: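 Agonist-mode calcium-flux screen: compounds at 15 concentrations, three independent runs, were pin-transferred onto dye-loaded human CHRM1-CHO cells. Fluorescence was then recorded kinetically every second over minutes.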

[15] = cAMP Responsive Elements (CRE) small molecule agonists, cell-based qHTS assay (AID 1963590)
Procedure, shortened: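 Agonist mode: compound added to CRE-bla HEK 293T cells (2,000/well, 18 h after plating) for 3 h at 37 C/5% CO2. Reporter activity detected via FRET beta-lactamase substrate, 2 h room-temperature loading.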

[16] = cAMP Responsive Elements (CRE) small molecule antagonists, cell-based qHTS assay (AID 1963591; active = well fitted inhibition curve with a large enough effect in the signal ratio in the repeat runs, not every such curve was filed as active; the % refers to the signal ratio)
Procedure, shortened: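 Antagonist mode: compounds are added alongside the adenylyl cyclase activator NKH477 (0.25 uM final) to CRE-bla HEK293T cells for 3 h. LiveBLAzer FRET substrate, 2 h at room temperature, reports bla expression.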

[17] = target: Beta-2 adrenergic receptor (Homo sapiens) (UniProt P07550); experiment: Adrenergic beta2 receptor (ADRB2) small molecule antagonists, cell-based qHTS assay (AID 1963592); note: series mostly up to about 92 µM; nearly all actives have a fitted effect of over 50% in size
Chain of Beta-2 adrenergic receptor (Homo sapiens) (P07550 whole entry, looked up): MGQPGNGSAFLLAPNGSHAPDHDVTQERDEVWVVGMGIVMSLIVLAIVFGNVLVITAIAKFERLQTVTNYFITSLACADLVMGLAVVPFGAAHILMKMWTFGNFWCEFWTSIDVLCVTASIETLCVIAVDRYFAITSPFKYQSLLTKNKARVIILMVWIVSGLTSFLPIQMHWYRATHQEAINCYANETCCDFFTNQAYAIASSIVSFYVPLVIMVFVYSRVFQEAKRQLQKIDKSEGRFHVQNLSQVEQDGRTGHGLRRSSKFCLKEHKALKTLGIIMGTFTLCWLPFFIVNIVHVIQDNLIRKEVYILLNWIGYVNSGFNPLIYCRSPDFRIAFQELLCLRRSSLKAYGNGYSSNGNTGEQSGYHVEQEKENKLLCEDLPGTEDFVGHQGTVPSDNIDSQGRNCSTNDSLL
Procedure, shortened: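 Assay format: CHO-ADRB2 cells, 18-20hr seeding at 37C/5% CO2, then compound plus 1nM isoproterenol agonist mix for 0.5hr RT. Homogeneous time-resolved fluorescence cAMP detection after 1hr, expressed as 665/615 nm ratio.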

[18] = target: Beta-2 adrenergic receptor (Homo sapiens) (UniProt P07550); experiment: Adrenergic beta2 receptor (ADRB2) small molecule agonists, cell-based qHTS assay (AID 1963593);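 note: CHO cells stably overexpressing human ADRB2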
Procedure, shortened: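 CHO cells stably over-expressing ADRB2 were plated overnight at 37C, then dosed with compounds plus a stimulation mix containing 100uM IBMX and 25uM Ro-20-1724 for 0.5hr at room temperature. cAMP was measured by HTRF competition, 1hr.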

[19] = target: D(2) dopamine receptor (Homo sapiens) (UniProt P14416); experiment: Dopamine D2 receptor (DRD2) small molecule agonists, cell-based qHTS assay (AID 1963594); note: nearly all actives have a fitted effect of over 35% in size
Chain of D(2) dopamine receptor (Homo sapiens) (P14416 whole entry, looked up): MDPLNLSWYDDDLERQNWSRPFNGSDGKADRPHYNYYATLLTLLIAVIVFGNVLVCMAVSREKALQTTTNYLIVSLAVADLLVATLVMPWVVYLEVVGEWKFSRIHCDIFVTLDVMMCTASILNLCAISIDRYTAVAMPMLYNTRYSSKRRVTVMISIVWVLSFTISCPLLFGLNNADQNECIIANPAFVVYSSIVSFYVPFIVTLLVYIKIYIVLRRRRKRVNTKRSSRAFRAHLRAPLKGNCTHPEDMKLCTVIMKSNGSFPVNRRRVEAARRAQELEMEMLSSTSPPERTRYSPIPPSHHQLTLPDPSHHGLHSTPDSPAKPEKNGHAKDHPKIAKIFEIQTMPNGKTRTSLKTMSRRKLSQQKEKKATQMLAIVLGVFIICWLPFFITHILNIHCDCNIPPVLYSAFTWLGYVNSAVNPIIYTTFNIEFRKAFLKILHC
Procedure, shortened: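 cAMP accumulation in DRD2-HEK293 cells measured by HTRF after 1 h detection; compounds added 10 min before NKH477 (200nM […]) forskolin-analogue stimulation, 30 min at room temperature, with Ro20-1724 present at 0.1 mM final.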

[20] = target: D(2) dopamine receptor (Homo sapiens) (UniProt P14416); experiment: Dopamine D2 receptor (DRD2) small molecule antagonists, cell-based qHTS assay (AID 1963595; active = well fitted inhibition curve with a large enough effect in the signal ratio in the repeat runs, with a control signal flat; the % refers to the signal ratio)
Procedure, shortened: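 HEK293 cells stably expressing DRD2, preincubated with 0.1 mM Ro20-1724 and compounds 10 min, were stimulated with 200 nM NKH477 plus 12 nM quinpirole for 30 min at room temperature; cAMP measured by HTRF (665/620 nm).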

Compound	Potency [1]	Potency [2]	Potency [3]	Potency [4]	Potency [5]	Potency [6]	Potency [7]	Potency [8]	Potency [9]	Potency [10]	Potency [11]	Potency [12]	Potency [13]	Potency [14]	Potency [15]	Potency [16]	Potency [17]	Potency [18]	Potency [19]	Potency [20]
CCCCC(CC)C(=O)OCCOCCOCCOC(=O)C(CC)CCCC (stereo not drawn)	inactive	68.6 µM (active)	inactive	inactive	inactive	inactive	inactive	inactive	inactive	inactive	inactive	inactive	inactive	inactive	inactive	inactive	inactive	inactive	inactive	inactive
CC(C)(c1ccc(O)cc1)c1ccc(O)cc1	inactive	inactive and 62.2 µM (active)	inactive	inactive	inactive		inactive	inactive	inactive						inactive		inactive		inactive	inactive
O=C(O)c1cc(=O)c2c(OCC(O)COc3cccc4oc(C(=O)O)cc(=O)c34)cccc2o1	inactive	inactive	inactive	inactive	inactive		inactive	inactive	inactive	inactive					inactive		inactive	inactive	inactive	inactive
CC(C)CCCCCOC(=O)CCS	inactive	inactive	inactive	inactive	inactive		inactive	inactive	inactive	inactive	inactive	inactive	inactive	inactive		inactive	inactive	inactive		inactive
Cc1ccccc1S(N)(=O)=O	inactive	inactive	inactive	inactive	inactive		inactive	inactive	inactive	inactive	inactive	inactive			inactive	inactive	inactive		inactive	inactive
Cc1cc(N)no1	inactive	inactive	inactive	inactive	inactive		inactive	inactive		inactive	inactive	inactive		inactive	inactive	inactive	inactive		inactive	inactive
O=C(OC(=O)c1ccccc1)c1ccccc1	inactive	inactive	inactive	inactive	inactive		inactive	inactive	inactive	inactive	inactive	inactive	inactive	inactive		inactive	inactive	inactive	inactive	inactive
CCCCCCCOC(C)=O	inactive	inactive	inactive	inactive	inactive	inactive	inactive	inactive	inactive	inactive	inactive	inactive	inactive	inactive	inactive	inactive	inactive	inactive	inactive	inactive
